Pf Dd2 growth = blocks in vitro growth of P. falciparum Dd2. AID 1347417. P. falciparum Dd2 growth, SYBR Green, 72 h. Potency, µM (doses to about 28.9 µM), for the others: at the highest dose activity, negative = inhibition, most hits filed as inhibitors. actives 4.3% (n = 120,000); active = well fitted inhibition curve with a large enough effect;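 also: plate controls were DMSO vehicle for no effect and reference drug for full effect; nearly all actives have a fitted effect of over 65% in size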
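Infected erythrocytes (Dd2, 0.3% parasitemia, 2.5% hematocrit final) are added to compound in RPMI-1640/Albumax II medium, grown 72 h at 37C in low oxygen, then lysed with saponin/Triton-X containing SYBR Green and read by fluorescence.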
Numbers without * were called inactive; i = inactive; [ ] = dose if it differs, or a comment. This is one part of a sample in which hits are shown more often than they occur. Potency is read from the fitted curve at half-maximal effect.

SMILES | Pf Dd2 growth
Cc1cccc(Cn2c(SCc3ccc(C(=O)NC4CCCCC4)cc3)nc3cccnc32)c1 | 10µM*
COc1ccc(C(=O)N2CC(Oc3ccccc3-c3nc(-c4ccccc4)no3)C2)cc1 | 0.891µM*
O=C(N[C@@H]1CCOC[C@H]1OCc1cscn1)c1ccccc1-n1cccn1 | -22.1%
CCOC(=O)c1[nH]c(C)c(CCC(=O)N2CCN(c3cccc(C)c3C)CC2)c1C | 0.355µM*
COc1ccc(CCNC(=O)Cn2cccc2-c2nc(-c3ccc(F)cc3)no2)cc1OC | i
O=C(Cn1nc2c(cc1=O)CCCCC2)Nc1cccc(N2CCCCS2(=O)=O)c1 | -18.9%
CN(C)[C@H]1C[C@@H](Cc2cc(COc3ccccc3)on2)C1(C)C | i
O=C(CCc1c[nH]c2ccccc12)N1CCC2(CC1)CC(CO)N(C(=O)c1ccccc1)C2 (configuration not stated) | -29.3%
CCC(=O)N(CCC(c1ccccc1)c1ccc2c(c1)OCO2)Cc1ccc(OC(C)C)cc1 (configuration not stated) | -28.7%
Cc1ccc(C2(O)CCN(C(=O)c3cnn4cc(CCO)cnc34)CC2)nc1 | -16.9%
COc1ccc(C(=O)Nc2ccc3c(c2)CN(Cc2ccc(F)cc2)C(=O)C(C)O3)c(OC)c1 (configuration not stated) | i
CN1[C@@H](CCC(=O)Nc2ccccc2)CNC(=O)[C@@H]2[C@H]1CCN2Cc1ccc(S(C)(=O)=O)cc1 | -2.1%
NC1(C(=O)N2CCOC(CC(c3ccccc3)c3ccccc3)C2)CC1 (configuration not stated) | 10µM*
Cc1ccc(NC(=O)NCC2CCN(Cc3cccc(Cl)c3)CC2)cc1Cl | 10µM*
Cc1cc(C)c(CNC(=O)c2nc(-c3ccnn3C)cc3c2ccn3C(C)C)c(=O)[nH]1 | 7.08µM*
CN(C)c1ccc(-c2noc([C@@H]3CCCN3C3CCOCC3)n2)cn1 | i
O=C(CN1C(=O)CNC1=O)N1CCc2nnc(-c3ccccc3)n2CC1 | -0.3%
CCN(CC)CCNC(=O)c1cn(CC)c2ccc(S(=O)(=O)N3CCc4ccccc4C3)cc2c1=O | i
Cc1cccc(NC(=O)CC2=C3CCCCC3NC2=O)c1 (configuration not stated) | -6.5%
O=C(Cc1ccc(F)cc1)N1CCCC(c2noc(COc3ccccc3F)n2)C1 (configuration not stated) | 15.6%
O=C(Nc1cccc(Cl)c1F)N1CCC(OC2CCN(Cc3ccccc3)CC2)CC1 | 6.31µM*
O=C(COc1ccc(F)cc1)N1CCC(c2noc(C3CC3)n2)C1 (configuration not stated) | i[5.79 µM]
COCCNC(=O)[C@@H]1C[C@H](Oc2cccnc2)CN1C(=O)c1cc(-c2ccc(C)cc2)n[nH]1 | i
COc1ccc(CN2Cc3cc(NC(=O)c4ccc(Cl)cc4)ccc3OC(C)C2=O)c(OC)c1 (configuration not stated) | i
COc1ccc(CNS(=O)(=O)c2ccc3c(c2)C(C)(C)C(=O)N3C)cc1OC | 61.4%
SMILES | Pf Dd2 growth
CC(=O)N1CCc2cc(Br)cc(S(=O)(=O)CCC(=O)N3CCN(c4cccc(C)c4C)CC3)c21 | -24.4%
CC(=O)c1ccc(N2C(=O)N(CC(=O)c3ccc(C)cc3)c3ccccc3S2(=O)=O)cc1 | -21.5%
CCc1nc(CN2CCC(=O)N(Cc3ccc(F)cc3)C(C(C)C)C2)no1 (configuration not stated) | 4.1%
CC(C)OCCCNC(=O)c1cn(C)c2ccc(S(=O)(=O)N3CCCCCC3)cc2c1=O | 50.1%
CCOc1ccc(CNC(=O)c2ccc(NC(=O)N3CCSc4ncccc43)cc2)cc1 | 14.7%
Cc1ccc(CNC(=O)CCC(=O)N2CCSc3ccccc32)cc1 | -7.9%
N#Cc1ccc(CN2CCCC3(COc4ccccc4C(=O)N3)C2)cc1 (configuration not stated) | -23.6%
CCOC(=O)C1(Cc2ccccc2F)CCCN(C(=O)C(=O)c2ccco2)C1 (configuration not stated) | -2.3%
CC(C)(C)OC(=O)N1CC(NCc2ccc(-c3ccc(OC(F)(F)F)cc3)cc2)C1 | 10µM*
Cc1ccc(C)c(C(=O)N2CCC3(CC2)N=C(c2ccccc2)NO3)c1 | i
CC(C)Nc1ccc2nnc(C3CCC3)n2n1 | 92.5%
COc1ccc(C(=O)N2[C@@H]3CC[C@H]2CC(NC(=O)c2ccc(F)cc2)C3)cc1OC (some centres not stated) | i
COc1ccc(-n2nc(C(=O)N3CCN(c4cccc(C)c4)C(C)C3)c3c4ccccc4n(C)c3c2=O)cc1 (configuration not stated) | 11.2µM*
O=C(NC1CCCCC1)c1ccc(Cn2c(SCc3ccc(F)cc3)nc3cccnc32)cc1 | -2.1%
Nc1nc(C2CC(O)C2)cc(N2CCC(CCN3CCCC3=O)CC2)n1 (configuration not stated) | i
CCn1ccc2c(OCC(=O)Nc3ccccc3C(F)(F)F)cccc2c1=O | 2.3%
COc1ccc(-c2cc(C(=O)NC3CC3)c3c(C4CCCN4)noc3n2)cc1 (configuration not stated) | 468.6%
COc1ccccc1OCCNC(=O)C1CCCCC(=O)N1C (configuration not stated) | 11.4%
CCCCCC(=O)Nc1nc2c(s1)C[C@@H]1[C@](C)(CO)[C@H](O)CC[C@@]1(C)[C@@H]2CC(=O)NCc1ccccc1 | -6.2%
Cc1nc2c(c(-c3ccc(O)cc3)n1)CN(Cc1ccc(OC(F)(F)F)cc1)CC2 | -1.2%
CNC(=O)Nc1ccc(C)n(CC(=O)N2CCN(c3ccccc3OC)CC2)c1=O | -16.2%
Cn1cc(C(=O)NCCc2noc(C3CC3)n2)cn1 | 9.4%
Fc1ccc(-c2nc(Nc3cccc(C(F)(F)F)c3)nc3c2COc2ccccc2-3)cc1 | 10µM*
CCN1c2ccccc2-n2cccc2C12CCN(C(=O)Nc1ccccc1C(F)(F)F)CC2 | 2.82µM*
Cc1cc(C)cc(C(=O)N2CCC(Cc3nc(-c4cnccn4)no3)CC2)c1 | -19.5%
SMILES | Pf Dd2 growth
O=C(NCCc1ccccc1)C1CCCN(C2CCN(Cc3ccccc3F)CC2)C1 (configuration not stated) | i
Cc1ccc(NC(=O)CSc2nc(-c3ccc(F)cc3)nc3c2Cc2c(CO)cnc(C)c2O3)cc1C | 9.4%
Cc1ccc(-n2nc(C)c([C@@H]3C=C[C@@H](NC(=O)CC(C)(C)CC(=O)O)C3)c2C)cc1Cl | i
CC(=O)NC[C@@H]1C=C(C)[C@H](CC(=O)O)C[C@H]1C(C)C | 44.1%[44.1 µM]
OC1(c2csc(CN3CCN(c4ccccn4)CC3)n2)CCN(Cc2ccc(F)cc2)CC1 | 5.01µM*
CCOC(=O)c1c(C)oc2nc(C)nc(NCc3ccc(OC)cc3OC)c12 | -1.1%
Cc1ccccc1Cn1c2ccccc2c2cnn(CC(=O)NCc3ccccn3)c(=O)c21 | -0.1%
COc1ccc(CN2CCc3nc(C4CC4)nc(-c4ccc(O)cc4)c3CC2)cc1 | 3.98µM*
COc1ccccc1Nc1c2c(nc3ccc(NC(=O)c4ccccc4F)cc13)CCCC2 | 3.55µM*
c1ccc(-c2cnc3n[nH]c(-c4ccc5c(c4)OCO5)c3n2)cc1 | 35.4%[44.1 µM]
CN(Cc1ccc(F)cc1)C1CCCc2ccccc21 (configuration not stated) | i
CCCN(CCC)C(=O)CSc1c2c(nc3ccc(Cl)cc13)CCCC2 | i
Cc1nonc1OCCn1cc(-c2ccc(CO)o2)nn1 | 2.0%
COc1ccc(CCNC(=O)c2ccc3c(c2)nc2n3CCC(C)C2)cc1OC (configuration not stated) | 0.5%
Cc1ccc2nc(Cl)c3cc(C(=O)N4CCCCC4C)sc3c2c1 (configuration not stated) | -17.0%
